The record followed here is PubChem BioAssay (Tox21).

Where “and” joins values, the source holds several entries; their conditions need not be identical. Equal values may be shown once. Records with an inconclusive call do not appear. A call without a number means that no potency is given here. Some structures have more than one record in an assay (separate samples or runs), and their calls can disagree. Calls of active or inactive are those of the source. The call rests on the fitted dose curve; in most records, active means well fitted cell-killing curve with a large enough effect in the repeat runs; inconclusive means weak or mixed curves, or effect the other way; inactive means flat fitted curve, though single readings scatter.
Potency means the concentration at half of the fitted maximal effect.

The experiment is described as follows: qHTS assay to identify small molecule agonists of the estrogen receptor beta (ER-beta) signaling pathway - cell viability counter screen (AID 1259380). Further: nearly all actives have a fitted effect of over 30% in size. Conditions: ER-beta-bla HEK293T viability, CellTiter-Glo luminescence, 16 h; series mostly up to 92.4 µM. The text has this: National Center for Advancing Translational Sciences [NCATS]
NIH Chemical Genomics Center [NCGC]
U.S. Environmental Protection Agency [EPA]
National Institutes of Environmental Health Sciences [NIEHS]
National Toxicology Program [NTP]
U.S. Food and Drug Administration [FDA]
Estrogen receptor (ER), a nuclear hormone receptor, plays an important role in development, metabolic homeostasis and reproduction. Two subtypes of ER, ER-alpha and ER-beta, have similar expression patterns with some uniqueness in both types. Endocrine disrupting chemicals (EDCs) and their interactions with steroid hormone receptors like ER causes disruption of normal endocrine function. To identify the compounds that activate ER signaling, an ER beta-UAS-bla GripTite cell line (Life Technologies, Madison, WI, USA) containing a beta-lactamase reporter gene under the control of an UAS response element was used to screen Tox21 10K compound library. The cytotoxicity of the Tox21 compound library against the ER-beta-bla cell line was tested in parallel by measuring the cell viability using CellTiter-Glo assay in the same wells.
Tox21 Assay Protocol Summary:
ER-beta-UAS-bla HEK293T cells were dispensed at 2,000 cells/5 uL of assay medium containing 2% charcoal stripped FBS per well into black wall/clear-bottom 1536-well plates using a Multidrop Combi (ThermoFisher Scientific, Waltham, MA) dispenser. After the assay plates were incubated at a 37C and 5% CO2 for 6 hr, 23 nL of compounds dissolved in DMSO, positive controls or DMSO only was transferred to the assay plate by a Pintool station (Kalypsys, San Diego, CA). The plates were incubated at 37C and 5% CO2 for 16 hr. Then 1 uL of LiveBLAzerTM B/G FRET substrate was added using a BioRAPTR FRD (Flying Reagent Dispenser, Aurora Discovery, San Diego, CA) and then the plates were incubated at room temperature for 2 hours, and fluorescence intensity was measured by an Envision plate reader (PerkinElmer, Shelton, CT). For cell viability readout that measures cytotoxicity, 4 uL/well of CellTiter-Glo reagent was added into the assay plates using a FRD. After 30 min incubation at room temperature, the luminescence intensity in the plates was measured using a ViewLux (PerkinElmer) plate reader.
(Quantitative high-throughput screening tests each substance at several concentrations.)
For `C=C(C)C(=O)OCCCCCCCCCC`, the Potency result was “inactive”.
With `Clc1nnc(Cl)c2ccccc12` the entry was “inactive”; with `CCCCCCCCCCCCOCCOCCOCCOCCOCCOCCOCCOCCOCCO`, 26.6 µM (active).
With `O=C(O)Cc1ccc2c(c1)C(=O)c1ccccc1CO2` the entry was “inactive”; with `C#CC1(O)CC[C@H]2[C@@H]3CCC4=CCCC[C@@H]4[C@H]3CC[C@@]21C` (stereo not given in full), 61.1 µM (active) and 29.8 µM (active); with `Cc1ccc(C(C)C)cc2c(C)ccc1-2`, “inactive”.
With `Cc1ccc(C)cc1` the entry was “inactive”; with `CCCCCCCCCCOC(=O)c1ccccc1C(=O)OCCCCCCCC`, “inactive”; with `CCCC(=O)OCOC(=O)C1=C(C)NC(C)=C(C(=O)OC)C1c1cccc(Cl)c1Cl` (stereo not given), “inactive”.
Take `Cc1c(N)cccc1C(F)(F)F`: the Potency entry is “inactive”.
With `CC(CO)Oc1ccccc1` (stereo not given) the entry was “inactive”.
As for `O=C(/C=C/c1ccc(O)c(O)c1)O[C@@H](C(=O)O)[C@@H](OC(=O)/C=C/c1ccc(O)c(O)c1)C(=O)O`, the Potency entry is “inactive”.
With `CC(C)(C)NSc1nc2ccccc2s1` the entry was “inactive”; with `Cc1ccc(-c2ccccc2)cc1`, “inactive”; with `O=C1NC(=O)[C@@H]2CC=CC[C@H]12`, 27.3 µM (active).
Regarding `CC[C@H](C)COC(=O)/C=C/c1ccc(N=Cc2ccc(OC)cc2)cc1`, the Potency was 6.1 µM (active).
In the case of `CCCCCCCC/C=C\CCCCCCCCN`, the Potency result is “inactive”.
With `CCOC(=O)c1ccc(C2CCC(NC[C@H](O)COc3ccc(O)c(NS(C)(=O)=O)c3)CC2)cc1` (stereo not given in full) the figure was 50.2 µM (active); with `Nc1ccc(NCCO)c([N+](=O)[O-])c1`, “inactive”.
In the case of `Nc1ccc(C(=O)O)c(O)c1`, the Potency result was “inactive”.
On to `CCN(CC)C(=O)c1cc(S(=O)(=O)Cc2ccccc2)c(N2CCC(c3ccccc3)CC2)cc1N(CC)CCN(C)C`, for which the Potency is 19.1 µM (active).
For `CCCC[P+](C)(CCCC)CCCC`, the Potency result was “inactive”.
With `COc1cccc2c1C(=O)c1c(O)c3c(c(O)c1C2=O)C[C@@](O)(C(C)=O)C[C@@H]3O[C@H]1C[C@H](N)[C@H](O)[C@H](C)O1` the figure was 77.4 µM (active) and inactive; with `OCCN1CCN(CCCN2c3ccccc3Sc3ccc(C(F)(F)F)cc32)CC1`, 26.6 µM (active); with `CCCC(=O)OCCc1ccccc1`, “inactive”.
With `Nc1nc2c(ncn2COCCO)c(=O)[nH]1` the entry was “inactive”; with `CN1CCC[C@@H]1CCO[C@](C)(c1ccccc1)c1ccc(Cl)cc1`, 23.7 µM (active); with `CCCCCC(C)OC(=O)COc1ccc(Cl)c2cccnc12` (stereo not given), 54.5 µM (active).
`CC(C)(C)c1csc(-c2cc3cc(OCc4ccccc4CC(=O)O)ccc3o2)n1`: the Potency is 4.86 µM (active).
On to `C#Cc1ccc(-c2ccccc2F)cc1`, for which the Potency result is “inactive”.
With `CC(C)=CCC1=C(O)c2ccccc2C(=O)C1=O` the figure was 1.53 µM (active).
With `COc1ccc(NC(=O)CC(C)=O)cc1` the entry was “inactive”; with `CC(C)NC[C@@H](O)COc1ccc(CC(N)=O)cc1`, “inactive”.
With `O[C@@H]([C@H](O)[C@H](O)CBr)[C@H](O)CBr` the entry was “inactive”; with `COC(=O)Nc1nc2ccc(C(=O)c3ccccc3)cc2[nH]1`, “inactive”.
For `CCCCC/C=C\C/C=C\CCCCCCCC(=O)O`, the Potency is 43.3 µM (active).
Regarding `O=S(=O)(O)c1ccc(N=Nc2c(O)ccc3ccccc23)cc1`, the Potency was 43.3 µM (active).
With `CCC(COC(=O)CCS)(COC(=O)CCS)COC(=O)CCS` the entry was “inactive”; with `OC[C@H]1O[C@H](O[C@H]2O[C@H](CO)[C@@H](O)[C@H](O)[C@H]2O)[C@H](O)[C@@H](O)[C@@H]1O`, “inactive”.
Turning to `Nc1nc(N)nc(-c2cc(Cl)ccc2Cl)n1`, the Potency entry is “inactive”.
